# Laboratory results taken from PubChem BioAssay.
# Values joined by “and” are separate entries in the source; they are usually repeats but may differ in a detail not shown here. Identical values can stand only once. Active and inactive are the calls of the source.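 The calls were made as follows, unless noted: active = compound raises insulin release from rat beta cells at 5 mM glucose, no numeric limit stated; inactive = the rest.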
# How the values were obtained:
# [1] = Wnt pathway potentiators raising nuclear beta-catenin – imaging, WNT3A-conditioned medium, mouse C2C12, NPC library, primary screen (AID 1117326; in the data active = nuclear beta-catenin stimulation mostly above about 4.2%, no sharp cut-off; inactive = mostly below about 10%); details: stronger effect = higher value
# [2] = stimulators of insulin release from INS-1E, primary screen, cell-based, 5 mM glucose, NPC library (AID 1117329); details: rat INS-1E insulin secretion, at 10 µM, stronger effect = higher value
# [3] = growth inhibition of GSK3B-pretreated HCT116 cells – cell-based, CellTiter-Glo, 0.2 to 20 µM (AID 1117336;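 active = compounds lowering colon cancer cell viability after pretreatment blocking the GSK3B kinase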); details: HCT116 viability after GSK3B inhibitor, at 20 µM, stronger effect = higher value
# [4] = inhibition of endothelial tube formation, primary screen, imaging, VEGF stimulated, CD31 staining, tube area, NPC library (AID 1117340;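 active = compound that reduces growth-factor-driven endothelial tube area in a mixed cell culture, no cutoff stated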); details: VEGF-stimulated ADSC/ECFC co-culture, at 10 µM, stronger effect = higher value
# [5] = GLP1 release stimulators, primary, NCI-H716, NPC library (AID 1117341;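 active = compound raises GLP1 secretion from the human gut endocrine cells, with no numeric limit stated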); details: NCI-H716 cells, at 10 µM, stronger effect = higher value
# [6] = HCT116 colon cancer cell growth inhibition, primary screen, CellTiter-Glo luminescence, NPC library (AID 1117342;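 active = compounds that lower survival of HCT116 colon cancer cells in the luminescence readout, no numeric limit stated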); details: at 20 µM (top of the series)
# [7] = reduced SW480 viability measured with CellTiter-Glo, NPC library, primary (AID 1117343;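 active = compounds that lower viability of the colon cancer cells in the luminescence readout, with no numeric limit stated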); details: CellTiter-Glo luminescence; at 20 µM (top of the series)
# [8] = NPC library primary testing for decreased DLD-1 cell viability via CellTiter-Glo (AID 1117346;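 active = compounds that lower survival of DLD-1 colon cancer cells in the luminescence readout, no cutoff given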); details: DLD-1 viability, CellTiter-Glo luminescence; at 20 µM (top of the series)
# [9] = molecular target: 6-phosphogluconate dehydrogenase, decarboxylating (Homo sapiens) (UniProt P52209); test: inhibition of human phosphogluconate dehydrogenase – biochemical, recombinant enzyme, NADPH absorbance, primary screen (AID 1159550;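 active = at least 20% inhibition of 6-phosphogluconate dehydrogenase activity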); details: recombinant 6PGD, NADPH absorbance 341 nm; at 10 µM; stronger effect = higher value
# [10] = modulation of C. elegans fzo-1 (AID 1259413; call rule not given here;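 also: fzo-1 mutant C. elegans worms in liquid wells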); details: C. elegans fzo-1 modulator screen, mean read-out; stronger effect = higher value
# [11] = EMT-state selective cytotoxicity in co-culture – imaging, PC-3E GFP, TEM4-18 mCherry, primary screen (AID 1345086;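 active = compounds killing one labelled cell type while sparing the other, by normalised counts and ratio limits, not self-fluorescent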;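 also: cells exposed to compound for 72 h before imaging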;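 as to red/green cell ratio (normalised): normalised mesenchymal count divided by normalised epithelial count so high means epithelial killing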); details: PC-3E GFP / TEM4-18 mCherry co-culture, imaging cell counts, at 1 µM
# [12] = MELAS cybrid and Rieske KO viability enhancers – cell-based, MELAS cybrids, Rieske KO mouse fibroblasts, CellTiter-Glo, primary screen (AID 1508586;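 active = mean z-score across replicates of 1.96 or higher in either the MELAS or the Rieske mutant cell line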;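 also: z relative to plate mean and SD of compound and empty wells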); details: low glucose
# [13] = molecular target: NAD(+) hydrolase SARM1 (Homo sapiens) (UniProt Q6SZW1); test: blocking NAD cleavage by SARM1 SAM-TIR – cell lysate, NAD-Glo luminescence (AID 1508614;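 active = compound whose remaining NAD level is above about 45 nM, limit read from the data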;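 also: higher remaining NAD means stronger inhibition of SARM1 NADase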); details: SAM-TIR HEK293T lysate NADase, at 1 µM, stronger effect = higher value
# [14] = molecular target: Mitogen-activated protein kinase 7 (Homo sapiens) (UniProt Q13164); test: Gal4-ERK5 driven luciferase induction – cell-based, HTS, primary screen (AID 1508626;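 active = luciferase signal above three times the same-plate solvent-only control wells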;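 also: luciferase driven by Gal4-ERK5 fusion binding five Gal4 sites before minimal TATA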); details: HeLa Gal4-ERK5 transactivation, 18 h, at 5 µM, stronger effect = higher value
# [15] = test system: F380Y; test: BK channel mutant inhibitors and activators – cell-based, U2OS BacMam, thallium flux, beta subunits, selectivity assay, profiling panel (AID 1259406;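 active = thallium flux through the channel raised or lowered by more than 3 SD from vehicle-only wells, actives on both sides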;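 also: initial slope of Thallos dye fluorescence rise after thallium is added; log ratio against the mean of 0.3% DMSO vehicle wells on the same plate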); details: U2OS BacMam BK variants, at 30 µM
# [16] = test system: F380Y/beta1; test: as above; details: U2OS BacMam BK variants, at 30 µM
# [17] = test system: F380Y/beta2Delta; test: as above; details: U2OS BacMam BK variants, at 30 µM
# [18] = MELAS cybrid survival, CellTiter-Glo 48 h, stronger effect = higher value
# [19] = Rieske KO mouse fibroblast survival, CellTiter-Glo 72 h
# Mitogen-activated protein kinase 7 (Homo sapiens), sequence (Q13164 whole entry, looked up, the tested form may be a part): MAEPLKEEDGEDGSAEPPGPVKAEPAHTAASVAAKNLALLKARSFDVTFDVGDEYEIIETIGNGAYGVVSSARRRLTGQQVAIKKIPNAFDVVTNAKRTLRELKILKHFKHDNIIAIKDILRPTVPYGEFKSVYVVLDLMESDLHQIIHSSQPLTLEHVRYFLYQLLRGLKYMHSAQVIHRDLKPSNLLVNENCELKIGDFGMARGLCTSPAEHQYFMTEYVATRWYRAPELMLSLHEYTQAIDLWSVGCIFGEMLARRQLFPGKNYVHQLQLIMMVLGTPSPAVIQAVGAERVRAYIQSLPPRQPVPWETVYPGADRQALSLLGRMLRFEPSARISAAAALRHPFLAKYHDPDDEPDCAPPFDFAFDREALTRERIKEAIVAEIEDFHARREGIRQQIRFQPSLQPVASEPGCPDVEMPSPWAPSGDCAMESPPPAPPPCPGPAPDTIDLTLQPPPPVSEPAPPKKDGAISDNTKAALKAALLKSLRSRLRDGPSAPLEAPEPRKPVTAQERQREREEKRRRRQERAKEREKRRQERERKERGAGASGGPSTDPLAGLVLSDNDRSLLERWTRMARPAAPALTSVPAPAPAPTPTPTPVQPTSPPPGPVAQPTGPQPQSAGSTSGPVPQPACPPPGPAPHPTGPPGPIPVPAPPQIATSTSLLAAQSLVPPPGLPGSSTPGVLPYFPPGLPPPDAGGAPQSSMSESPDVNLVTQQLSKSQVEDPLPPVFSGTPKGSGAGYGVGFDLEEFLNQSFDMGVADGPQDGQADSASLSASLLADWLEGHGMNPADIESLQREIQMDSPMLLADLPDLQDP
# NAD(+) hydrolase SARM1 (Homo sapiens), sequence (Q6SZW1 whole entry, looked up, the tested form may be a part): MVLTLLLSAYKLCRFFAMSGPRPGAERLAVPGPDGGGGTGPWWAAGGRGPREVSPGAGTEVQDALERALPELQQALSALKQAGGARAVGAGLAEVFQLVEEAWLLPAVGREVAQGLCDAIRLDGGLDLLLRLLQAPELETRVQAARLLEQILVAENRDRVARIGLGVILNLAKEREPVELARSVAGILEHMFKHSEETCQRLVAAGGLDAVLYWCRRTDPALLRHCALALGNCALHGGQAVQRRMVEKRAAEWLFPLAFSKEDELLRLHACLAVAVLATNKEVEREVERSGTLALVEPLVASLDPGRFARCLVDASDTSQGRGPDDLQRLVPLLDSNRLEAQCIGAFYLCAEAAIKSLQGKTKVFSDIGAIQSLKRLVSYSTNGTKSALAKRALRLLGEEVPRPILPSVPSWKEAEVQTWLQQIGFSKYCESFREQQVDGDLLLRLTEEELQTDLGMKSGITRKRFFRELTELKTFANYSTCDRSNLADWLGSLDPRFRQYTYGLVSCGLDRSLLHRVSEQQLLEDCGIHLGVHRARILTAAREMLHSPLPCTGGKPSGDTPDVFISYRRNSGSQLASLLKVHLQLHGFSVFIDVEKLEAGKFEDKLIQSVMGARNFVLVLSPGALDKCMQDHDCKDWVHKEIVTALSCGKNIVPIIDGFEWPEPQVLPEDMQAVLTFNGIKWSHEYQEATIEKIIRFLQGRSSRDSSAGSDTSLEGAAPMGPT
# 6-phosphogluconate dehydrogenase, decarboxylating (Homo sapiens), sequence (P52209 whole entry, looked up): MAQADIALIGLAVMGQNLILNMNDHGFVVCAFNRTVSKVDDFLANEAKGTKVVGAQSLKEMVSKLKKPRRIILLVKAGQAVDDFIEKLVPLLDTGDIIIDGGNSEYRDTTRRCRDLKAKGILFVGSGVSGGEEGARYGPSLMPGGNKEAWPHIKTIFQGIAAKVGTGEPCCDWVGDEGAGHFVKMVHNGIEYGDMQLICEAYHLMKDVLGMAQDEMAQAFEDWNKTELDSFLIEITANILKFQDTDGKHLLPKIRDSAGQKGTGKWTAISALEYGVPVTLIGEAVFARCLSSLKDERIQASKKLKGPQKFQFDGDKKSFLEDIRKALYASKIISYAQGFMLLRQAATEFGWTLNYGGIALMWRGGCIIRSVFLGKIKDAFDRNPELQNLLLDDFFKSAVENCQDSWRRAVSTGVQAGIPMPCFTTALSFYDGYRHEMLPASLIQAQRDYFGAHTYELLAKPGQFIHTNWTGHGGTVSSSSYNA
compound,measurement,setting,value
CCN(CC)c1ccc(C(=C2C=CC(=[N+](CC)CC)C=C2)c2cc(S(=O)(=O)O)ccc2S(=O)(=O)[O-])cc1,nuclear beta-catenin stimulation,[1]; at 10 µM,0.8% (inactive)
same,nuclear beta-catenin stimulation,"[1]; stimulation, at 2 µM",4.4%
same,insulin secretion stimulation,[2],1.5% (inactive)
same,viability decrease,[3],1.1% (inactive)
same,tube area decrease,[4],10.6% (inactive)
same,GLP1 secretion stimulation,[5],-12.8% (inactive)
same,inhibition of viability,[6],20.3% (inactive)
same,viability decrease (inhibition),[7],52.8% (active)
same,viability decrease (inhibition),[8],13% (inactive)
N[C@@H](CSSC[C@H](N)C(=O)O)C(=O)O,nuclear beta-catenin stimulation,[1]; at 10 µM,1.1% (inactive)
same,nuclear beta-catenin stimulation,"[1]; stimulation, at 2 µM",3.2%
same,insulin secretion stimulation,[2],-2.2% (inactive)
same,viability decrease,[3],0.8% (inactive)
same,tube area decrease,[4],-4% (inactive)
same,GLP1 secretion stimulation,[5],3.6% (inactive)
same,inhibition of viability,[6],-21.6% (inactive)
same,viability decrease (inhibition),[7],38.7% (inactive)
same,viability decrease (inhibition),[8],8.45% (inactive)
NC12CC3CC(CC(C3)C1)C2,nuclear beta-catenin stimulation,[1]; at 10 µM,2.1% (inactive)
same,nuclear beta-catenin stimulation,"[1]; stimulation, at 2 µM",1.9%
same,insulin secretion stimulation,[2],2.4% (inactive)
same,viability decrease,[3],7.6% (inactive)
same,tube area decrease,[4],3.9% (inactive)
same,GLP1 secretion stimulation,[5],6.5% (inactive)
same,inhibition of viability,[6],30.7% (inactive)
same,viability decrease (inhibition),[7],56.6% (active)
same,viability decrease (inhibition),[8],14.6% (inactive)
same,inhibition,[9],-14.3% (inactive)
same,mean signal,[10],230 (inactive)
same,red/green cell ratio (normalised),"[11]; actives lie on both sides, counts scaled to control wells, 1 = unselective",1.38 (inactive)
same,normalised cell number,[11]; measured here: epithelial PC-3E GFP cell survival,0.95
same,normalised cell number,[11]; measured here: mesenchymal TEM4-18 mCherry cell survival,1.32
same,z-score,[12]; [18],-0.372 (inactive) and -0.42 (inactive) and -0.564 (inactive)
same,z-score,[12]; [19],-0.543 and 0.116 and -0.0986
same,remaining NAD,[13],10 nM (inactive)
same,luciferase signal,[14],44 AU (inactive)
same,log fold change Tl+ flux,[15],-0.0507 (inactive)
same,log fold change Tl+ flux,[16],0.00169 (inactive)
same,log fold change Tl+ flux,[17],0.0403 (inactive)
C/C(=N/NC(=O)c1ccncc1)C(=O)O,nuclear beta-catenin stimulation,[1]; at 10 µM,-0.8% (inactive)
same,nuclear beta-catenin stimulation,"[1]; stimulation, at 2 µM",-0.3%
same,insulin secretion stimulation,[2],-0.8% (inactive)
same,viability decrease,[3],-23.6% (inactive)
same,tube area decrease,[4],-6.8% (inactive)
same,GLP1 secretion stimulation,[5],-2.8% (inactive)
same,inhibition of viability,[6],-1.23% (inactive)
same,viability decrease (inhibition),[7],17.4% (inactive)
same,viability decrease (inhibition),[8],4.2% (inactive)
O=C(CCCN1CCN(c2ccc(F)cc2)CC1)NC1c2ccccc2CSc2ccccc21 (stereo not given),nuclear beta-catenin stimulation,[1]; at 10 µM,1.8% (inactive)
same,nuclear beta-catenin stimulation,"[1]; stimulation, at 2 µM",1.3%
same,insulin secretion stimulation,[2],-0.2% (inactive)
same,viability decrease,[3],53.5% (active)
same,tube area decrease,[4],32.7% (inactive)
same,GLP1 secretion stimulation,[5],3.7% (inactive)
same,inhibition of viability,[6],47.5% (inactive)
same,viability decrease (inhibition),[7],27.4% (inactive)
same,viability decrease (inhibition),[8],14.8% (inactive)
CCCCOCCOC(=O)c1cccnc1,nuclear beta-catenin stimulation,[1]; at 10 µM,1.3% (inactive)
same,nuclear beta-catenin stimulation,"[1]; stimulation, at 2 µM",-0.3%
same,insulin secretion stimulation,[2],2.6% (inactive)
same,viability decrease,[3],-29.5% (inactive)
same,tube area decrease,[4],1.8% (inactive)
same,GLP1 secretion stimulation,[5],2.3% (inactive)
same,inhibition of viability,[6],-11.9% (inactive)
same,viability decrease (inhibition),[7],18.6% (inactive)
same,viability decrease (inhibition),[8],-20.5% (inactive)
c1ccc([C@H]2CN3CCSC3=N2)cc1,nuclear beta-catenin stimulation,[1]; at 10 µM,-0.8% (inactive)
same,nuclear beta-catenin stimulation,"[1]; stimulation, at 2 µM",-0.5%
same,insulin secretion stimulation,[2],0.8% (inactive)
same,viability decrease,[3],-1.75% (inactive)
same,tube area decrease,[4],2.3% (inactive)
same,GLP1 secretion stimulation,[5],-1.2% (inactive)
same,inhibition of viability,[6],-2.5% (inactive)
same,viability decrease (inhibition),[7],-10.8% (inactive)
same,viability decrease (inhibition),[8],-6.9% (inactive)
same,inhibition,[9],-3.99% (inactive)
same,z-score,[12]; [18],-0.321 (inactive) and -0.38 (inactive)
same,z-score,[12]; [19],-0.0854 and -1.67
same,remaining NAD,[13],10 nM (inactive)
same,luciferase signal,[14],44 AU (inactive)
